What all share (test): NCI-60 one-dose screen, 48 h (100 = growth as untreated, 0 = no growth, -100 = all killed)
One assay has as its system HT29 colon. The settings on record: 10 µM unless noted.
The subject of the next assay is SNB-75 CNS. The settings on record: 10 µM unless noted.
The subject of the next assay is SNB-19 CNS. To be noted: 10 µM unless noted.
The next assay deals with U251 CNS. The settings on record: 10 µM unless noted.
The next assay has as its system PC-3 prostate. To be noted: 10 µM unless noted.
Another assay deals with SK-MEL-5 melanoma. To be noted: 10 µM unless noted.
For another assay, the system named is UACC-62 melanoma. To be noted: 10 µM unless noted.
For another assay, the system named is LOX IMVI melanoma. To be noted: 10 µM unless noted.
For a further assay, the system named is SK-MEL-28 melanoma. The settings on record: 10 µM.
The next assay concerns SK-MEL-2 melanoma. The settings on record: 10 µM unless noted.
The test system of another assay is SN12C renal. To be noted: 10 µM unless noted.
In the next assay the test system is UO-31 renal. The settings on record: 10 µM unless noted.
A further assay concerns TK-10 renal. To be noted: 10 µM unless noted.
For a further assay, the system named is ACHN renal. To be noted: 10 µM unless noted.
A further assay deals with CAKI-1 renal. The settings on record: 10 µM unless noted.
The test system of another assay is A498 renal. The settings on record: 10 µM unless noted.
The subject of another assay is CCRF-CEM leukemia. The settings on record: 10 µM unless noted.
A further assay concerns MOLT-4 leukemia. To be noted: 10 µM unless noted.
The next assay concerns SR leukemia. The settings on record: 10 µM unless noted.

Compounds without any hit were thinned out: in the full panel of roughly 83,000, 20% have a hit.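 Compound tested at a single concentration for 48 hours in 96-well plates; a percent growth value below 10 was scored as active.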 Unmarked numbers belong to inactive results. Active and inactive are the calls of the source.

For eight compounds, growth results are on record in PubChem BioAssay (NCI).

As to `c1ccc(CNc2nc(Nc3ccccc3)nc3ccccc23)cc1`, the growth in the assay with HT29 colon was 54.5%; in the assay with SNB-75 CNS, -6.23% (active); in the assay on SNB-19 CNS it was 47.3%; in the assay with U251 CNS it was 29.6%; in the assay on PC-3 prostate it was 19.5%; with SK-MEL-5 melanoma, 54.8%. The growth with UACC-62 melanoma was 27.1%; in the assay with LOX IMVI melanoma, 59.6%; in the assay on SK-MEL-28 melanoma, -35.1% (active); in the assay on SK-MEL-2 melanoma, 21.8%; in the assay on SN12C renal, 71.3%; with UO-31 renal it was 80.7%. The growth in the assay with TK-10 renal was 19.3%; with ACHN renal, 33.7%; in the assay on CAKI-1 renal it was 40.4%; in the assay on A498 renal it was 37.4%; with CCRF-CEM leukemia, 69.5%; in the assay on MOLT-4 leukemia, 80.3%. The growth in the assay on SR leukemia was 20%.

As for `O=NN(C(=O)NC1CCC(C(=O)O)CC1)C1CCC(C(=O)O)CC1` (configuration not stated), the growth with HT29 colon is 108%; with SNB-75 CNS it was 84.1%; with SNB-19 CNS, 100%; with U251 CNS it was 104%; in the assay with PC-3 prostate it was 98.6%; with SK-MEL-5 melanoma it was 104%. In addition, the growth with UACC-62 melanoma is 108%; in the assay with LOX IMVI melanoma, 99.3%; in the assay with SK-MEL-28 melanoma, 106%; with SK-MEL-2 melanoma, 122%; with SN12C renal, 103%; in the assay on UO-31 renal, 92.8%. The growth in the assay on TK-10 renal is 110%; with ACHN renal it was 100%; in the assay with CAKI-1 renal, 90.2%; in the assay with A498 renal it was 103%; in the assay on CCRF-CEM leukemia, 91.9%; with MOLT-4 leukemia it was 102%. The growth with SR leukemia is 95%.

In the case of `Oc1c(CN2CCN(c3ccccc3F)CC2)cc(Br)c2cccnc12`, the growth in the assay with HT29 colon was -63.1% (active); in the assay on SNB-75 CNS, -92.2% (active); in the assay on SNB-19 CNS it was -16.6% (active); in the assay on U251 CNS, -83.5% (active); in the assay with PC-3 prostate it was 5.26% (active); in the assay on SK-MEL-5 melanoma, -10.3% (active). In addition, the growth is -42.5% (active) with UACC-62 melanoma; -8.44% (active) in the assay with LOX IMVI melanoma; -78% (active) in the assay with SK-MEL-28 melanoma; -54.3% (active) in the assay with SK-MEL-2 melanoma; 8.15% (active) in the assay with SN12C renal; -69.6% (active) in the assay on UO-31 renal. Besides, the growth is -84.1% (active) in the assay on TK-10 renal; -30.4% (active) with ACHN renal; -17.3% (active) in the assay with CAKI-1 renal; 88.1% in the assay on A498 renal; 1.46% (active) in the assay with CCRF-CEM leukemia; 5.58% (active) in the assay with MOLT-4 leukemia. Further, the growth with SR leukemia was -6.68% (active).

For `COc1ccc(C)c2sc(N(Cc3cccnc3)C(=O)c3ccc(C#N)cc3)nc12`, the growth in the assay on HT29 colon was 16%; with SNB-75 CNS it was 15.4%; in the assay with SNB-19 CNS, 12.4%; in the assay on U251 CNS, 1.87% (active); in the assay on PC-3 prostate, 16%; with SK-MEL-5 melanoma, -62.2% (active). Also, the growth was -33.3% (active) in the assay on UACC-62 melanoma; -7.23% (active) with LOX IMVI melanoma; 15.9% in the assay on SK-MEL-28 melanoma; 13.1% in the assay on SK-MEL-2 melanoma; 7.62% (active) with SN12C renal; -50.8% (active) in the assay with UO-31 renal. Further, the growth was 18% with TK-10 renal; 5.85% (active) in the assay on ACHN renal; -33.1% (active) in the assay on CAKI-1 renal; 2.59% (active) in the assay with A498 renal; 8.67% (active) in the assay on CCRF-CEM leukemia; 3.94% (active) in the assay on MOLT-4 leukemia. Also, in the assay on SR leukemia, the growth was 8.52% (active).

In the case of `CN(C)CCCNCc1ccc(-c2ccc(F)c(Cl)c2)o1`, the growth in the assay with HT29 colon was -30.6% (active); with SNB-75 CNS, 40.5%; in the assay on SNB-19 CNS, 73.6%; in the assay on U251 CNS it was -29.8% (active); in the assay on PC-3 prostate, 38.7%; with SK-MEL-5 melanoma it was 6.38% (active). The growth in the assay on UACC-62 melanoma was 20.1%; in the assay on LOX IMVI melanoma it was -90.1% (active); in the assay on SK-MEL-28 melanoma, -86.9% (active); in the assay with SK-MEL-2 melanoma, -14.8% (active); with SN12C renal it was 60.2%; in the assay with UO-31 renal, 16.7%. For the same compound, the growth with TK-10 renal is 42.8%; in the assay on ACHN renal, 30.1%; in the assay on CAKI-1 renal, 37.5%; in the assay on A498 renal, 78.2%; in the assay on CCRF-CEM leukemia, 1.99% (active); in the assay with MOLT-4 leukemia, -4.5% (active). Further, in the assay on SR leukemia, the growth is -22.9% (active).

Take `CCN1CCN(c2cc(C)c3cc(NC(=O)c4ccc(OC)c(OC)c4)ccc3n2)CC1`: the growth in the assay on HT29 colon was 13%; in the assay with SNB-75 CNS it was 66.9%; in the assay on SNB-19 CNS, 58.1%; in the assay on U251 CNS it was 45.6%; in the assay with PC-3 prostate it was 49.2%; in the assay on SK-MEL-5 melanoma, 19.4%. Moreover, the growth with UACC-62 melanoma was 27.3%; in the assay with LOX IMVI melanoma, 33.4%; in the assay on SK-MEL-28 melanoma, 51.9%; in the assay on SK-MEL-2 melanoma it was 50.7%; with SN12C renal it was 44.7%; in the assay with UO-31 renal, 54%. The growth in the assay with TK-10 renal is 57.6%; in the assay with ACHN renal it was 58.4%; with CAKI-1 renal it was 48.1%; in the assay with A498 renal it was -3.67% (active); in the assay on CCRF-CEM leukemia it was 7.94% (active); with MOLT-4 leukemia it was 16.2%. Besides, the growth with SR leukemia was 1.64% (active).

Take `Nc1nc(Nc2cccc(F)c2)nc2ccccc12`: the growth is 6.89% (active) in the assay on HT29 colon; 56.1% in the assay with SNB-75 CNS; 57.5% in the assay with SNB-19 CNS; 38% with U251 CNS; 44.3% in the assay on PC-3 prostate; 16% with SK-MEL-5 melanoma. Further, the growth in the assay on UACC-62 melanoma was 41.3%; with LOX IMVI melanoma, 17.2%; with SK-MEL-28 melanoma, 44.4%; in the assay on SK-MEL-2 melanoma, 50.6%; in the assay on SN12C renal it was 34.2%; in the assay on UO-31 renal it was 23.7%. Further, the growth is 29.9% in the assay with TK-10 renal; 44.8% in the assay on ACHN renal; 38.3% with CAKI-1 renal; 43.9% in the assay with A498 renal; 26.2% with CCRF-CEM leukemia; 39.5% with MOLT-4 leukemia. Also, in the assay with SR leukemia, the growth is 13.2%.

For the compound `CSc1nc2c(c(=O)[nH]1)N=C1c3ccccc3C(=O)C1C(c1ccc(F)cc1)N2` (configuration not stated), the growth with HT29 colon was 18%; in the assay with SNB-75 CNS, 26.8%; in the assay on SNB-19 CNS, 61.6%; in the assay with U251 CNS, 58.8%; with PC-3 prostate it was 69.3%; in the assay on SK-MEL-5 melanoma, 39.8%. The growth with UACC-62 melanoma was 43.1%; in the assay on LOX IMVI melanoma, 62%; in the assay on SK-MEL-28 melanoma, 83.5%; in the assay on SK-MEL-2 melanoma, 72.1%; with SN12C renal, 87.7%; with UO-31 renal, 62.8%. Also, the growth in the assay on TK-10 renal was 78.2%; in the assay on ACHN renal it was 59.1%; in the assay with CAKI-1 renal, 25.8%; with A498 renal, 88.2%; with CCRF-CEM leukemia, 52.5%; with MOLT-4 leukemia, 76%. Further, the growth in the assay with SR leukemia is 31.5%.
